Data published in PubChem BioAssay (NCATS).
Results filed as inconclusive are left out. The source made the active and inactive calls. The call rests on the fitted dose curve; in most records, active means well fitted activation curve with a large enough effect; inconclusive means small, poorly fitted or top-dose-only effect; inactive means no such curve, though single readings can be large or run the other way.

target: Cellular tumor antigen p53 (Homo sapiens) (UniProt P04637); assay: Primary qHTS for small molecule compounds that upregulate eGFP-tagged delta133p53alpha (in N-terminal) cells. (AID 2060322); settings: NCI-H358 eGFP-delta133p53alpha fluorescence, 24 h; activation: hits give high values; further: nearly all actives have a fitted effect of over 75% in size;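 on activation: series mostly up to about 56 µM; 0% = DMSO vehicle and 100% = reference activator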
Summary of the method: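 NCI-H358 cells pre-induced 24 h with 10 ng/ml doxycycline to express N-terminal eGFP-delta133p53alpha, then dosed 24 h at 37C without doxycycline; fixed, Hoechst-stained, GFP intensity by laser scanning cytometry, normalized to DMSO (0%) and 57.5 uM 5-azacytidine (100%).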
Potency means the concentration at half of the fitted maximal effect.

Cellular tumor antigen p53 (Homo sapiens), sequence (P04637 whole entry, looked up): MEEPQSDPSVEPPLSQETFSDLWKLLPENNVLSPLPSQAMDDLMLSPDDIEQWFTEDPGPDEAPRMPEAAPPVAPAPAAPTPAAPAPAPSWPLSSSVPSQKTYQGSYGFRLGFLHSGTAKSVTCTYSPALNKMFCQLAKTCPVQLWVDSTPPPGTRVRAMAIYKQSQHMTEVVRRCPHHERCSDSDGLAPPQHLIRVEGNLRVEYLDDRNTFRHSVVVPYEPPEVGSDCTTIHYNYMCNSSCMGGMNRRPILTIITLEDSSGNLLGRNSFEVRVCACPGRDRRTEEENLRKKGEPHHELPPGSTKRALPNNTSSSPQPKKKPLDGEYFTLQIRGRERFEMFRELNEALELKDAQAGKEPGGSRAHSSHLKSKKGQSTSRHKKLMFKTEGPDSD

Row | Structure (SMILES) | activation | Potency
1 | CCC1CC2C(C)=CC3CCCCC3C2(C)C2(OC(=O)C(C)(O)OC2=O)O1 (centres undefined) | -16% (inactive) | –
2 | C=C1C(=O)O[C@H]2[C@H]1[C@@H](OC(=O)C(C)CO)C[C@@]1(C)[C@H](O)CCC(=O)[C@H]21 (some centres undefined) | -11.5% (inactive) | –
3 | C[C@@H]1CC[C@]2(C(=O)O)CC[C@]3(C)C(=CCC4[C@]5(C)C(CC[C@]43C)C(C)(C)[C@@H](O)[C@H](O)[C@@H]5O)C2[C@]1(C)O (some centres undefined) | -4.46% (inactive) | –
4 | C/C=C(\C)C(=O)OC[C@H]1O[C@@H](O[C@H]2[C@@H](O[C@H]3O[C@H](COC(=O)/C(C)=C/C)[C@@H](O)[C@H](O)[C@H]3O[C@@H]3O[C@H](COC(=O)/C(C)=C/C)[C@@H](O)[C@H](OC(=O)/C(C)=C/C)[C@H]3O)O[C@H](COC(=O)/C(C)=C/C)[C@@H](O)[C@@H]2O)[C@H](O)[C@@H](O)[C@@H]1O | -15.3% (inactive) | –
5 | Nc1nc2c(ncn2CCC(CO)CO)c(=O)[nH]1 | -5.36% (inactive) | –
6 | CC1=C(C)C(=O)OC(C(C)C2CCC3C4CC=C5CC(OC6OC(COC7OC(CO)C(O)C(O)C7O)C(O)C(O)C6O)CC(O)C5(C)C4CCC23C)C1 (centres undefined) | 9.16% (inactive) | –
7 | CC1CCCC[C@H]2C(=O)C=C[C@H](O)[C@@H]2CC(=O)O1 (some centres undefined) | – | 23.9 µM (active)
8 | C=C1CC[C@@H]2[C@](C)(CO[C@@H]3O[C@H](CO)[C@@H](O)[C@H](O)[C@H]3O)[C@H](O)CC[C@@]2(C)[C@@H]1C/C=C1/C(=O)OC[C@H]1O | -8.93% (inactive) | –
9 | C[C@@H](Cc1cc2c(c(C(N)=O)c1)N(CCCO)CC2)NCCOc1ccccc1OCC(F)(F)F | 13.7% (inactive) | –
10 | C=C1[C@H](OC(C)=O)[C@H]2[C@@H](OC(C)=O)[C@](C)(OC(C)=O)C[C@]2(OC(C)=O)C(=O)[C@H](C)/C=C/C(C)(C)C(=O)[C@H](OC(=O)C(C)C)[C@H]1OC(C)=O | 2.29% (inactive) | –
11 | C=C1C(=O)OC2CC(C)=C(C(C)CCCO[C@@H]3O[C@H](CO)[C@@H](O)[C@H](O)[C@H]3O)C(O)C12 (some centres undefined) | -18.3% (inactive) | –
12 | CC1(C)CC[C@]2(C(=O)O[C@@H]3O[C@H](CO[C@@H]4O[C@H](CO)[C@@H](O)[C@H](O)[C@H]4O)[C@@H](O)[C@H](O[C@@H]4O[C@H](CO)[C@@H](O)[C@H](O)[C@H]4O)[C@H]3O)CC[C@]3(C)C(=CCC4[C@@]5(C)CC[C@H](O[C@@H]6OC[C@@H](O)[C@H](O)[C@H]6O)[C@@](C)(C(=O)O)C5CC[C@]43C)[C@@H]2C1 (some centres undefined) | 0% (inactive) | –
13 | O=C(/C=C/c1ccc(O)cc1)N[C@@H](Cc1ccc(O)cc1)C(=O)O | 2.29% (inactive) | –
14 | CC(C)/C=C1\NC(=O)C(C(C)C)n2c1nc1c(c2=O)C=CC=CO1 (centres undefined) | -7.63% (inactive) | –
15 | CNC(=O)[C@H]1O[C@@H](n2cnc3c(NCc4ccc(N)c(I)c4)ncnc32)[C@H](O)[C@@H]1O | 4.33% (inactive) | –
16 | C[C@@H]1CCCN1CCc1cc2cc(-c3ccc(C#N)cc3)ccc2o1 | -11.5% (inactive) | –
17 | C=C[C@@]12COC(=O)C(=C)[C@@H]1[C@@H](O)[C@H](C(=C)C(=O)OC)[C@@H](O)C2 | -7.63% (inactive) | –
18 | CC(=O)O[C@@H]1[C@H]2[C@@H](OC(=O)c3ccccc3)[C@@H](C)C[C@]2(O)[C@H](OC(C)=O)[C@@]2(C)[C@@H]3CC(C)(C)C(=O)[C@]3(OC(C)=O)C[C@@]12C | -15.2% (inactive) | –
19 | CC[C@@H](C)[C@@H]1OC2(C=C[C@H]1C)C[C@@H]1C[C@H](C/C=C(\C)[C@H](O[C@H]3C[C@H](OC)[C@H](O[C@H]4C[C@H](OC)[C@H](NC(C)=O)[C@H](C)O4)[C@H](C)O3)[C@H](C)/C=C/C=C3\CO[C@H]4[C@H](O)C(C)=C[C@@H](C(=O)O1)[C@@]34O)O2 (some centres undefined) | 24.3% (inactive) | –
20 | CC1(C)Oc2ncnc(N)c2N=C1c1ccc(C2CCC(CC(=O)O)CC2)cc1 (centres undefined) | -4.46% (inactive) | –
21 | COC(=O)C[C@H]1C(C)(C)[C@H](OC(C)=O)C2CC3=C4CC(=O)O[C@@H](c5ccoc5)[C@]4(C)CCC3[C@@]1(C)C2=O (some centres undefined) | 2.68% (inactive) | –
22 | CN(C)C(=O)CNC(=O)Cc1ccccc1 | 5.02% (inactive) | –
23 | CN1CCc2cc3c(cc2C(=O)Cc2cc4c(cc2C1)OCO4)OCO3 | -8.04% (inactive) | –
24 | CC(C)(O)C(=O)N1CCN(c2ccc(C(F)(F)F)c(C3=C(c4c[nH]c5ccccc45)C(=O)NC3=O)c2)CC1 | – | 26.9 µM (active)
